Laboratory results as given in PubChem BioAssay AID1159580 (chemical genetic matrix, 2015).
Where “and” joins values, the source holds several entries; their conditions need not be identical. Identical values can stand only once. Screen size: about 5,500 compounds; about 2,000 (36%) were called active. Roughly 18% stayed inconclusive and do not appear here. No stated cut-off is given here; in the data, active means normalized growth mostly below about 0.91 (no sharp cut-off); inconclusive means no clear call, values can overlap the other calls; inactive means mostly above about 0.92. The list shows a part of the results.

Assay: chemical genetic growth profiling, strain panel (AID 1159580);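 further: tested at 20 µM; growth read once vehicle control cultures reached saturation at 30 °C; 1 = growth at the plate median or of vehicle wells; lower values mean less growth of the strain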
Conditions: S. cerevisiae deletion strains, growth OD

Measured: normalized growth

CCc1cccc2c3c([nH]c12)C(CC)(CC(=O)O)OCC3 (stereo not given)
inactive: locus YAL013W, strain DEP1, hits give low values 1.01 and 1.02 | locus YAL021C, strain ccr4, hits give low values 1.01 | locus YAL026C, strain drs2, hits give low values 0.983 | locus YAL030W, strain snc1, hits give low values 1 | locus YAL040C, strain CLN3, hits give low values 0.976 | locus YBL061C, strain skt5, hits give low values 0.979 | locus YBR009C, strain hhf1, hits give low values 1 | locus YBR021W, strain FUR4, hits give low values 1.01 | locus YBR023C, strain chs3, hits give low values 0.968 | locus YBR171W, strain sec66, hits give low values 0.959 | locus YBR229C, strain ROT2, hits give low values 1.01 | locus YBR231C, strain swc5, hits give low values 0.989 | locus YBR279W, strain paf1, hits give low values 0.987 | locus YCL011C, strain gbp2, hits give low values 1 | locus YCL016C, strain dcc1, hits give low values 1 | locus YCL029C, strain bik1, hits give low values 1.01 | locus YCL061C, strain MRC1 (second series), hits give low values 0.995 | locus YCL069W, strain vba3, hits give low values 0.976 | locus YCR088W, strain abp1, hits give low values 0.983 | locus YDL005C, strain med2, hits give low values 0.971 | locus YDL035C, strain GPR1, hits give low values 1 | locus YDL040C, strain nat1, hits give low values 0.976 | locus YDL074C, strain BRE1, hits give low values 1.02 | locus YDL101C, strain DUN1, hits give low values 1.02 | locus YDL134C, strain PPH21, hits give low values 1.01 | locus YDL185W, strain tfp1, hits give low values 1.01 | locus YDL192W, strain arf1, hits give low values 1.01 | locus YDR001C, strain nth1, hits give low values 0.966 | locus YDR069C, strain doa4, hits give low values 0.976 | locus YDR101C, strain arx1, hits give low values 1 | locus YDR137W, strain rgp1, hits give low values 0.964 | locus YDR150W, strain NUM1, hits give low values 1 and 0.999 | locus YDR159W, strain sac3, hits give low values 0.976 | locus YDR162C, strain NBP2, hits give low values 1.01 | locus YDR195W, strain ref2 0.896 | locus YDR297W, strain sur2, hits give low values 0.985 | locus YDR318W, strain mcm21, hits give low values 1.02 | locus YDR334W, strain swr1, hits give low values 0.951 | locus YDR335W, strain msn5, hits give low values 0.968 | locus YDR363W, strain ESC2, hits give low values 1.05 | locus YDR388W, hits give low values 1.01 | locus YDR392W, strain spt3, hits give low values 1.03 | locus YDR502C, strain sam2, hits give low values 0.986 | locus YEL003W, strain gim4, hits give low values 0.964 | locus YEL037C, strain rad23, hits give low values 0.968 | locus YEL061C, strain CIN8 (second series), hits give low values 0.965 | locus YEL061C, strain CIN8, hits give low values 1 | locus YER002W, strain NOP16, hits give low values 0.979 | locus YER015W, strain faa2, hits give low values 0.973 | locus YER016W, strain bim1, hits give low values 0.984 | locus YER110C, hits give low values 1 | locus YER111C, strain swi4, hits give low values 0.968 | locus YER155C, strain BEM2 (second series), hits give low values 0.979 | locus YER155C, strain BEM2, hits give low values 1.01 | locus YER167W, strain BCK2, hits give low values 1.01 | locus YFR010W, strain ubp6, hits give low values 0.984 | locus YGL078C, strain dbp3, hits give low values 0.99 | locus YGL086W, strain mad1, hits give low values 1.01 | locus YGL167C, strain pmr1, hits give low values 0.957 | locus YGL173C, strain kem1, hits give low values 0.993 | locus YGL227W, strain vid30, hits give low values 0.987 | locus YGL240W, strain doc1, hits give low values 0.982 | locus YGL248W, strain PDE1, hits give low values 1.01 | locus YGL253W, strain hxk2, hits give low values 0.98 | locus YGR078C, strain PAC10, hits give low values 1.02 | locus YGR135W, strain pre9, hits give low values 1 | locus YGR229C, strain SMI1, hits give low values 0.995 | locus YGR252W, strain gcn5, hits give low values 1 | locus YHR013C, strain ard1, hits give low values 0.985 | locus YHR027C, strain rpn1, hits give low values 0.997 | locus YHR030C, strain SLT2, hits give low values 1.01 and 0.971 | locus YHR079C, strain IRE1 (second series), hits give low values 1.01 | locus YHR079C, strain IRE1, hits give low values 0.965 | locus YHR094C, strain hxt1, hits give low values 1.01 | locus YHR129C, strain ARP1, hits give low values 1.01 | locus YHR142W, strain chs7, hits give low values 0.986 | locus YHR200W, strain rpn10, hits give low values 1 | locus YIL066C, strain RNR3, hits give low values 1.01 | locus YIL073C, strain SPO22, hits give low values 1.02 | locus YIL125W, strain kgd1, hits give low values 0.992 | locus YIR030C, strain dcg1, hits give low values 0.997 | locus YJL092W, strain hpr5, hits give low values 0.982 | locus YJL095W, strain BCK1 (second series), hits give low values 0.987 | locus YJL095W, strain BCK1, hits give low values 1.05 and 0.971 | locus YJL115W, strain asf1, hits give low values 0.98 | locus YJL129C, strain trk1, hits give low values 0.934 | locus YJL134W, strain LCB3, hits give low values 1.01 | locus YJL154C, strain vps35, hits give low values 0.981 | locus YJL164C, strain tpk1, hits give low values 1.01 | locus YJL166W, strain qcr8, hits give low values 0.984 | locus YJL168C, strain set2, hits give low values 1 | locus YJL187C, strain SWE1 (second series), hits give low values 1.03 | locus YJR043C, strain POL32, hits give low values 1.01 | locus YJR066W, strain TOR1, hits give low values 0.916 | locus YJR075W, strain HOC1, hits give low values 1.02
